# Results reported in the supplement of paper PMC8728848.
# Only a selection was taken, and the strongest signals are over-represented in it overall.
# B1: Surfactant Protein D (Human); Neck + Carbohydrate Recognition Domain (NCRD) (Homo sapiens) (protein)
# chain: MLLFLLSALVLLTQPLGYLEAEMKTYSHRTMPSACTLVMCSSVESGLPGRDRDGREGPRGEKGDPGLPGAAGQAGMPGQAGPVGPKGDNGSVGEPGPKGDTGPSGPPGPPGVPGPAGREGALGKQGNIGPQGKPGPKGEAGPKGEVGAPGMQGSAGARGLAGPKGERGVPGERGVPGNTGAAGSAGAMGPQGSPGARGPPGLKGDKGIPGDKGAKGESGLPDVASLRQQVEALQGQVQHLQAAFSQYKKVELFPNGQSVGEKIFKTAQFVKPFTEAQLLCTQAGGQLASPRSAAENAALQQLVVAKNEAAFLSMTDSKTEGKFTYPTGESLVYSNWAPGEPNDAGGSEDCVEIFTNGKWNDRACGEKRLVVCEF
# Assays:
# Assay in all cases: glycan array binding signal (z-score within array); higher = stronger binding
# Settings in all cases: glycan notation: IUPAC condensed, linker removed; mutation: D325A
# [1] = molecular target: Fuc(a1-2)Gal(b1-3)GalNAc(b1-4)[Neu5Ac(a2-3)]Gal(b1-4)Glc
# Procedure, shortened: (§1)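 The Consortium for Functional Glycomics database supplied 3228 glycan arrays, of which those lacking an available protein sequence were dropped. The binding signal, a within-array Z-score, was averaged across arrays of the same protein sequence and across linkers. Negative scores can be read as non-binding.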
# Fuc(a1-2)Gal(b1-3)GlcNAc = molecular target: Fuc(a1-2)Gal(b1-3)GlcNAc
# Procedure, shortened: as §1
# [2] = molecular target: Fuc(a1-2)Gal(b1-4)GlcNAc(b1-3)Gal(b1-4)GlcNAc
# Procedure, shortened: as §1
# [3] = molecular target: Fuc(a1-2)[Gal(a1-3)]Gal(b1-4)Glc
# Procedure, shortened: as §1
# [4] = molecular target: Fuc(a1-2)[GalNAc(b1-3)]Gal
# Procedure, shortened: as §1
# [5] = molecular target: Fuc(a1-3)[Gal3S(b1-4)]Glc6S
# Procedure, shortened: as §1
# [6] = molecular target: Fuc(a1-3)[Gal3S(b1-4)]GlcNAc
# Procedure, shortened: as §1
# Gal(a1-3)GalNAc = molecular target: Gal(a1-3)GalNAc
# Procedure, shortened: as §1
# [7] = molecular target: Gal(b1-3)GlcNAc(b1-3)Gal(b1-4)GlcNAc
# Procedure, shortened: as §1
# [8] = molecular target: Gal(b1-4)GlcNAc(b1-2)Man(a1-3)[Gal(b1-4)GlcNAc(b1-2)Man(a1-6)]Man(b1-4)GlcNAc(b1-4)GlcNAc
# Procedure, shortened: as §1
# [9] = molecular target: Gal(b1-4)GlcNAc(b1-3)Gal(b1-3)GlcNAc
# Procedure, shortened: as §1
# Gal3S(b1-3)GalNAc = molecular target: Gal3S(b1-3)GalNAc
# Procedure, shortened: as §1
# Gal4S6S(b1-4)GlcNAc = molecular target: Gal4S6S(b1-4)GlcNAc
# Procedure, shortened: as §1
# GlcA(b1-6)Gal = molecular target: GlcA(b1-6)Gal
# Procedure, shortened: as §1
# [10] = molecular target: GlcNAc(b1-4)Gal(b1-4)GlcNAc
# Procedure, shortened: as §1
# [11] = molecular target: Man(a1-2)Man(a1-2)Man(a1-3)Man
# Procedure, shortened: as §1
# [12] = molecular target: Man(a1-2)Man(a1-3)[Man(a1-2)Man(a1-6)]Man(a1-6)[Man(a1-2)Man(a1-2)Man(a1-3)]Man
# Procedure, shortened: as §1
# [13] = molecular target: Man(a1-2)Man(a1-6)[Man(a1-3)]Man(a1-6)[Man(a1-2)Man(a1-2)Man(a1-3)]Man
# Procedure, shortened: as §1
# [14] = molecular target: Man(a1-3)[Man(a1-6)]Man(a1-6)[Man(a1-2)Man(a1-3)]Man(b1-4)GlcNAc(b1-4)GlcNAc
# Procedure, shortened: as §1
# [15] = molecular target: Man(a1-3)[Man(a1-6)]Man(a1-6)[Man(a1-3)]Man
# Procedure, shortened: as §1
# [16] = molecular target: Neu5Gc(a2-3)Gal(b1-4)[Fuc(a1-3)]GlcNAc
# Procedure, shortened: as §1
binder,measurement,setting,value
B1,glycan array binding signal (z-score),[1],-0.163
same,glycan array binding signal (z-score),Fuc(a1-2)Gal(b1-3)GlcNAc,-0.276
same,glycan array binding signal (z-score),[2],-0.226
same,glycan array binding signal (z-score),[3],-0.272
same,glycan array binding signal (z-score),[4],-0.268
same,glycan array binding signal (z-score),[5],-0.246
same,glycan array binding signal (z-score),[6],-0.269
same,glycan array binding signal (z-score),Gal(a1-3)GalNAc,-0.164
same,glycan array binding signal (z-score),[7],-0.267
same,glycan array binding signal (z-score),[8],-0.273
same,glycan array binding signal (z-score),[9],-0.269
same,glycan array binding signal (z-score),Gal3S(b1-3)GalNAc,-0.274
same,glycan array binding signal (z-score),Gal4S6S(b1-4)GlcNAc,-0.275
same,glycan array binding signal (z-score),GlcA(b1-6)Gal,-0.26
same,glycan array binding signal (z-score),[10],-0.128
same,glycan array binding signal (z-score),[11],5.67
same,glycan array binding signal (z-score),[12],5.16
same,glycan array binding signal (z-score),[13],4.8
same,glycan array binding signal (z-score),[14],4.71
same,glycan array binding signal (z-score),[15],4.73
same,glycan array binding signal (z-score),[16],-0.27
